From PubChem BioAssay (NCATS) come the findings set out here.

Each structure is given as a SMILES string. “And” between values parts separate entries of the source, which are not always exact repeats. Equal entries are not always repeated.

A short description of this assay: qHTS profiling for inhibitors of Plasmodium falciparum (HB3) proliferation (AID 743324).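 Also: 100% = DMSO vehicle wells and 0% = artemisinin-treated control wells.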 The note with it: Plasmodium falciparum HB3 blood-stage proliferation; at 28.7 µM (top of the series). From the text: Plasmodium falciparum is a virulent malarial parasite that kills 1-2 million people worldwide each year. Transmitted by mosquitoes, the sporozoite form of the parasite enters the blood stream to infect hepatocytes, where they become merozoites that infect red blood cells (erythrocytes). Within erythrocytes, merozoites begin a […] cycle of growth and division, after which the parasite is released to infect new red blood cells. Gametocytes, which form within erythrocytes as well, circulate in the bloodstream and are ingested by the mosquito, thereby completing the life cycle. To profile malarial isolates for differential chemical responses and to identify inhibitors of malarial growth, an assay that measures P. falciparum growth and replication within erythrocytes was employed. This assay uses a DNA binding fluorescent dye (SYBR Green) to detect parasite DNA following cell lysis. Because mature erythrocytes lack DNA, only Plasmodium-derived DNA is detected.
For screening 3 ul culture medium was dispensed into 1536 well black clear bottom plates (Aurora Biotechnologies) using a Multidrop Combi (Thermo Fisher Scientific Inc.), 23 nL compounds in DMSO were added by a pin tool (Kalypsys), and 5 ul of erythrocytes infected with P. falciparum (0.3% parasitemia, 2.5% hematocrit final concentration) were added. The plates were incubated at 37 C in a humidified incubator in 5% CO2 for 72 h, and 2 ul lysis buffer (20 mM Tris HCl, 10 mM EDTA, 0.16% saponin, […]% triton X, 10X SYBR Green I supplied as 10,000X […] by Invitrogen) was added to each well. The plates were mixed for 25 sec with gentle shaking and incubated overnight at room temperature in the dark. The following morning, fluorescence intensity at 485(14) nm excitation and 535(25) nm emission wavelengths was measured on an EnVision (Perkin Elmer) plate reader. Plate reads were normalized relative to the control inhibitor (0.29 uM artemisinin) and vehicle (DMSO) wells present on each plate and then corrected by an algorithm using vehicle-only control plates at the beginning and end of the compound plate stack.
A general note: qHTS replaces the single test concentration by a dilution series.
Take `Cc1ccc(C(=O)Nc2ccc(CN3CCN(C)CC3)c(C(F)(F)F)c2)cc1C#Cc1cnc2cccnn12`: the remaining proliferation (% of control), lower = more inhibition was -1.05%.

As to `C[C@]1(CO)CN(c2cc(C(=O)Nc3ccc4c(c3)-c3c(c(C(N)=O)nn3-c3ccc(F)cc3)CC4)c(Cl)cn2)C[C@@]1(C)CO`, the remaining proliferation (% of control), lower = more inhibition worked out at 6.49%. `CN1CC[C@@H](c2c(O)cc(O)c3c(=O)cc(-c4ccccc4Cl)oc23)[C@@H](O)C1`: the remaining proliferation (% of control), lower = more inhibition amounted to 4.58%.

For the molecule `Cc1[nH]c2ccccc2c1CCNCc1ccc(C=CC(=O)NO)cc1`, the remaining proliferation (% of control), lower = more inhibition is -0.887%. Then `CC(C)(C)c1cnc(CSc2cnc(NC(=O)C3CCNCC3)s2)o1`, with 7.19%; and `Cc1cc(Nc2cc(N3CCN(C)CC3)nc(Sc3ccc(NC(=O)C4CC4)cc3)n2)n[nH]1`, with 9.14%.

For the molecule `Cc1cccc(C=NNc2cc(N3CCOCC3)nc(OCCc3ccccn3)n2)c1`, the remaining proliferation (% of control), lower = more inhibition stood at 1.85%. To `COc1ccc(C=Cc2cc(OC)c(OC)c(OC)c2)cc1O` belongs 84.7%; to `Nc1cc(C(F)(F)F)c(-c2cc(N3CCOCC3)nc(N3CCOCC3)n2)cn1`, 58.8%.

With `CCC(=C(c1ccccc1)c1ccc(OCCN(C)C)cc1)c1ccccc1`, the remaining proliferation (% of control), lower = more inhibition was 8.11%.

With `CC=C1NC(=O)[C@H]2CSSCCC=C[C@H](CC(=O)N[C@H](C(C)C)C(=O)N2)OC(=O)[C@H](C(C)C)NC1=O`, the remaining proliferation (% of control), lower = more inhibition turned out to be 98.4%. `CC(NCc1ccc2c(c1)nc(NC(=O)c1ccc(-c3cn[nH]c3)s1)n2CC(C)(C)O)C(C)(C)C` (stereo not given): the remaining proliferation (% of control), lower = more inhibition is -1%. To `COCCn1c2c([n+](Cc3cnccn3)c1C)C(=O)c1ccccc1C2=O` belongs -1.98%; to `CNc1nccc(-c2cccnc2Oc2cc(C(=O)Nc3cccc(C(F)(F)F)c3)ccc2C)n1`, 3.23%. In the case of `Cn1c(=O)n(-c2ccc(C(C)(C)C#N)cc2)c2c3cc(-c4cnc5ccccc5c4)ccc3ncc21`, the remaining proliferation (% of control), lower = more inhibition came to 1.06%. Then `COc1ccc(CC2SC(=O)NC2=O)cc1C(=O)NCc1ccc(C(F)(F)F)cc1` (stereo not given), with 54.2%; and `NC(=O)Nc1cc(-c2cccc(F)c2)sc1C(=O)N[C@H]1CCCNC1`, with 0.699%. With `COc1cc(OC2CCN(C)CC2)ccc1Nc1ncc2c(n1)n(C1CCCC1)c(=O)n2C`, the remaining proliferation (% of control), lower = more inhibition worked out at 1.94%.

`CN(C)CC=CC(=O)Nc1cc2c(Nc3ccc(F)c(Cl)c3)ncnc2cc1O[C@H]1CCOC1`: the remaining proliferation (% of control), lower = more inhibition was 0.188%. As to `CCC[C@H](NC(=O)C(C#N)=Cc1cccc(Br)n1)c1ccccc1`, the remaining proliferation (% of control), lower = more inhibition was determined as 14.8%. Take `O=C(c1ccc(Nc2nccc(-c3cc4ccccc4s3)n2)cc1)N1CCC(N2CCCC2)CC1`: the remaining proliferation (% of control), lower = more inhibition is -1.21%.

In the case of `C[C@@]12O[C@@H](C[C@]1(O)CO)n1c3ccccc3c3c4c(c5c6ccccc6n2c5c31)CNC4=O`, the remaining proliferation (% of control), lower = more inhibition stood at 0.698%. Consider `CC(C)c1ccccc1Cc1cc(C(=O)Nc2ccc(S(=O)(=O)c3ccccc3C(C)(C)C)cc2)c(O)c(O)c1O`, for which the remaining proliferation (% of control), lower = more inhibition is -0.184%.

On to `O=c1[nH]nc(Sc2ncc([N+](=O)[O-])s2)n1-c1ccc2c(c1)OCCO2`, for which the remaining proliferation (% of control), lower = more inhibition worked out at 3.82%. With `COc1cc2c(Nc3ccc(NC(=O)c4ccccc4)cc3)ncnc2cc1OCCCN1CCOCC1`, the remaining proliferation (% of control), lower = more inhibition stood at 3.78%. To `Nc1ccc(C(=O)c2cc3c(ccc4ccccc43)[nH]2)cc1` belongs 99.1%; to `Cn1cncc1[C@@](N)(c1ccc(Cl)cc1)c1ccc2c(c1)c(-c1cccc(Cl)c1)cc(=O)n2C`, 1.12%. Then `Cn1c2cc(S(C)=O)sc2c2cnn(Cc3cccc(N)c3)c(=O)c21` (stereo not given), with 53.2% and 65.3%; and `O=C(O)c1ccc2c(c1)nc(Nc1cccc(Cl)c1)c1ccncc12`, with -0.0167%; and `CCCCCN(CCC12CC3CC(CC(C3)C1)C2)C(=O)NCCCc1ccncc1`, with 7.47%. To `c1cc(-c2cnn3cc(-c4ccc(OCCN5CCCCC5)cc4)cnc23)ccn1` belongs 12%. Take `Cc1ccc(S(=O)(=O)Nc2cc(Cl)ccc2C(=O)Nc2nc(-c3ccccc3)cs2)cc1`: the remaining proliferation (% of control), lower = more inhibition was determined as 8.77%.

Consider `N#Cc1c(O)c2c(-c3ccc(-c4ccccc4O)cc3)csc2[nH]c1=O`, for which the remaining proliferation (% of control), lower = more inhibition amounted to 87.6%. Then `COc1ccc(OC)c(-c2nnc3ccc(-c4ccc(OC)c(O[C@@H]5CCOC5)c4)nn23)c1`, with 0.357%; and `C[C@@H](Oc1cc(-c2cnn(C3CCNCC3)c2)cnc1N)c1c(Cl)ccc(F)c1Cl`, with -2.16%; and `c1nc2nc(Nc3ccc(N4CCOCC4)cc3)nc(NC3CCCCC3)c2[nH]1`, with -0.173%. With `CC[C@H](CO)Nc1nc(NCc2ccccc2)c2ncn(C(C)C)c2n1`, the remaining proliferation (% of control), lower = more inhibition stood at 19.5%. To `COC(=O)c1ccc2c(C(=Nc3ccc(N(C)C(=O)CN4CCN(C)CC4)cc3)c3ccccc3)c(O)[nH]c2c1` belongs 0.135%; to `COc1cc(=C2C=c3ccccc3=N2)[nH]c1=Cc1[nH]c(C)cc1C`, 1.42%; to `CC(C)(C)c1cc(NC(=O)Nc2ccc(-c3cn4c(n3)sc3cc(OCCN5CCOCC5)ccc34)cc2)no1`, -0.226%.
